Reference: the supplement of paper PMC10849652
About 7,900 targets were measured; listed, in parts, are those with a hit and a random draw of the rest. About 0.6% of all pairs of compound and target were hits.

compound: Cc1cn(-c2cc(NC(=O)c3ccc(C)c(Nc4nccc(-c5cccnc5)n4)c3)cc(C(F)(F)F)c2)cn1 [nilotinib]; assay: log2 fold change, soluble protein after heating vs DMSO (PISA); higher = thermal stabilisation; K562 cells, 10 uM, 30 min; active = over 0.2 and 3.5 SD of the protein, either way, in both replicates (recomputed)
Method in brief: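 K562 cells at 2×10^6 cells/mL were given 10 μM compound for 30 min. Aliquots then went through 3 min of heating across 48°C-58°C, were pooled, and were extracted in PBS with 0.5% NP-40 at 4°C, and the supernatant after 21,000xg for 90 min was quantified by TMTpro 16plex LC-MS/MS with channel sums equalised. Thermal stability relative to control samples, from duplicates, is given as log2 fold change.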

Chain of UniProt Q9H019 (Q9H019 whole entry, looked up): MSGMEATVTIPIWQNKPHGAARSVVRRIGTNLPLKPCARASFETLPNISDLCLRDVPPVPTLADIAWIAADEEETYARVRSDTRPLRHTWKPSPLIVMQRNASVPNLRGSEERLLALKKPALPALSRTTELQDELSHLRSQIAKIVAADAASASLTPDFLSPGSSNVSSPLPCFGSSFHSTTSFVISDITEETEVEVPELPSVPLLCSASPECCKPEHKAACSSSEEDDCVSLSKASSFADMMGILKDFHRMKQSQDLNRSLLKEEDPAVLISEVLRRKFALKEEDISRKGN
Chain of UniProt Q8IXH7 (Q8IXH7 whole entry, looked up): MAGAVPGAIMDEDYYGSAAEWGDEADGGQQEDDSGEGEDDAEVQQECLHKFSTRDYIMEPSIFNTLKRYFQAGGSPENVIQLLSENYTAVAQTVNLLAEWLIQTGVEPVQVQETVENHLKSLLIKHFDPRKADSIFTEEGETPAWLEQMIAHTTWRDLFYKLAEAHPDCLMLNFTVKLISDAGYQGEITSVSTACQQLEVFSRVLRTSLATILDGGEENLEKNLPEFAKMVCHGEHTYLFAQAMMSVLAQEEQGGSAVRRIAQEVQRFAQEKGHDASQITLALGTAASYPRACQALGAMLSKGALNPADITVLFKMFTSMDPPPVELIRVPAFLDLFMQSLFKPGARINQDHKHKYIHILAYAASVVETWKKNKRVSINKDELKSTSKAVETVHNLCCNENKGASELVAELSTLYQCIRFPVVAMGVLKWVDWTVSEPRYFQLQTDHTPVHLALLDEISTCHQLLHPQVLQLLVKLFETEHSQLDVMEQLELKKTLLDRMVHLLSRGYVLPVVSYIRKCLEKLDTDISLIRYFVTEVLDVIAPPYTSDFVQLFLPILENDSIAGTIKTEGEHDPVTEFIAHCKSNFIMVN
Chain of UniProt Q9BS92 (Q9BS92 whole entry, looked up): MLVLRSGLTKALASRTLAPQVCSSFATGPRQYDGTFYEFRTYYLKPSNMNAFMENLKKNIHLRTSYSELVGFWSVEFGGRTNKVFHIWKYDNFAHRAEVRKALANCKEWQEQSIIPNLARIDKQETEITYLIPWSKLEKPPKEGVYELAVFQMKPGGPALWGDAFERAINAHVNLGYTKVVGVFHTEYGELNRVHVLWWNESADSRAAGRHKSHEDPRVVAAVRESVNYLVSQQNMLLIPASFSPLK
Chain of UniProt Q9Y6R0 (Q9Y6R0 whole entry, looked up): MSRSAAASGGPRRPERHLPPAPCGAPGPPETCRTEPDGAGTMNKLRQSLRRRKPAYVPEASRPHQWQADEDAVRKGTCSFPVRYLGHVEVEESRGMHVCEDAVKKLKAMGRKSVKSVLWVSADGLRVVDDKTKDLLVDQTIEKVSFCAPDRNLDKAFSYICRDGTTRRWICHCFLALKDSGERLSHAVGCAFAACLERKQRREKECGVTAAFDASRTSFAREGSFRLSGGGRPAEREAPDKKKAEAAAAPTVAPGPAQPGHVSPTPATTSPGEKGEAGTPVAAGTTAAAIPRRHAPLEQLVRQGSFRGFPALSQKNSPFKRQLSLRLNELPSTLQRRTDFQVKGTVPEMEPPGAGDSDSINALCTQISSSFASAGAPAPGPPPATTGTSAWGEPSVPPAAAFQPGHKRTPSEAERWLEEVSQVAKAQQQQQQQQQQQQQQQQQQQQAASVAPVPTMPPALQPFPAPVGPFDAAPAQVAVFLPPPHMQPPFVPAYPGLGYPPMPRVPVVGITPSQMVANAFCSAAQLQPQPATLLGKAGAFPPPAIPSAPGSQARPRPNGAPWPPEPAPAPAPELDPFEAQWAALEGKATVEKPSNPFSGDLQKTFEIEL
Chain of UniProt P25208 (P25208 whole entry, looked up): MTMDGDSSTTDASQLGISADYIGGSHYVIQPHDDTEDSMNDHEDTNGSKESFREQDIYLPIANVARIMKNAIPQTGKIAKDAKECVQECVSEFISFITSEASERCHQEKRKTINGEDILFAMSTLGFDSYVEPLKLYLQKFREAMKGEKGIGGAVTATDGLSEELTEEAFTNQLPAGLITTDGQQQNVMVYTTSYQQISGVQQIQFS
Chain of UniProt Q8WZ82 (Q8WZ82 whole entry, looked up): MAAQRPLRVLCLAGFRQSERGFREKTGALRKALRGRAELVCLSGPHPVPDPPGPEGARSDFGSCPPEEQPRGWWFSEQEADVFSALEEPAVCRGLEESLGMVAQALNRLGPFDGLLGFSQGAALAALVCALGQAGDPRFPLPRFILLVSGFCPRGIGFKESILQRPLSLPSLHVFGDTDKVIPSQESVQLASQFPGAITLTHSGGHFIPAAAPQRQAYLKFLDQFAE
Chain of UniProt O43913 (O43913 whole entry, looked up): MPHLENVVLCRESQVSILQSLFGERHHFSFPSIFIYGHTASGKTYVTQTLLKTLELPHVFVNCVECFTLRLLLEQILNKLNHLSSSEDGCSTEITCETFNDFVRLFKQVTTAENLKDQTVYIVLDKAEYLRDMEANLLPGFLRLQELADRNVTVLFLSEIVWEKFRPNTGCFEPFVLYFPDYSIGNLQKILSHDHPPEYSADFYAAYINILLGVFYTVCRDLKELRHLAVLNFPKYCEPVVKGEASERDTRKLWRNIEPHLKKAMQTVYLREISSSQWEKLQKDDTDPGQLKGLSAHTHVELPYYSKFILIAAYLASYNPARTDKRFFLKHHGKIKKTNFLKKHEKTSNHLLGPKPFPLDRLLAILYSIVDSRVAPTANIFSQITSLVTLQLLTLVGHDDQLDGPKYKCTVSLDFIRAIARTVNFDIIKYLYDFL
Chain of UniProt Q9H6N6 (Q9H6N6 whole entry, looked up): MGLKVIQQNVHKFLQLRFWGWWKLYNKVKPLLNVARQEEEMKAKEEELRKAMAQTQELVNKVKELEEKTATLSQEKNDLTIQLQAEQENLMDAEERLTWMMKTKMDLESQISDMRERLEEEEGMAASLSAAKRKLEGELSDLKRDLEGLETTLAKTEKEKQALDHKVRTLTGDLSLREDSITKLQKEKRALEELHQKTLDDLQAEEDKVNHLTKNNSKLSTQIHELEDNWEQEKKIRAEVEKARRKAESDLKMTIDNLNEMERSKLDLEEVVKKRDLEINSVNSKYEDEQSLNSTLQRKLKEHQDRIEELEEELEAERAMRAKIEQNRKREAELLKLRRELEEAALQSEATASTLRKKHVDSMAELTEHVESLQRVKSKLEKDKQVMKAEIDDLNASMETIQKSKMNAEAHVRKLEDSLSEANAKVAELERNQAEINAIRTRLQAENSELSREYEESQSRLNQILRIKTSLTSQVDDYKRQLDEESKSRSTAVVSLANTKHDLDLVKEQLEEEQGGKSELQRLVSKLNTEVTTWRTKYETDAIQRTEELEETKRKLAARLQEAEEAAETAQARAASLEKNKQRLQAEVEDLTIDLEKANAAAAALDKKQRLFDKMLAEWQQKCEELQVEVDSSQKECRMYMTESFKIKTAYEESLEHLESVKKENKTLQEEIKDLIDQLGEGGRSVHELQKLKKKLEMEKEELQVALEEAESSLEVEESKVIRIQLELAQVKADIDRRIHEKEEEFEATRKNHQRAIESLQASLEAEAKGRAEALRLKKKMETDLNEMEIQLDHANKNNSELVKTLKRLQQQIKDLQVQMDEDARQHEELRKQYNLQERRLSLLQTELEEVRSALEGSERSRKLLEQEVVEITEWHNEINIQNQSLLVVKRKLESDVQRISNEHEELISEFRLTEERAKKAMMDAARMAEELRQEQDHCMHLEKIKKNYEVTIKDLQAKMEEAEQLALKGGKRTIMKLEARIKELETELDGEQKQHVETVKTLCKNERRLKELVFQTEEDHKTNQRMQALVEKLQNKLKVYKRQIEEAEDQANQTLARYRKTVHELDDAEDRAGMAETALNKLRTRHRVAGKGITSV
Chain of UniProt Q70IA6 (Q70IA6 whole entry, looked up): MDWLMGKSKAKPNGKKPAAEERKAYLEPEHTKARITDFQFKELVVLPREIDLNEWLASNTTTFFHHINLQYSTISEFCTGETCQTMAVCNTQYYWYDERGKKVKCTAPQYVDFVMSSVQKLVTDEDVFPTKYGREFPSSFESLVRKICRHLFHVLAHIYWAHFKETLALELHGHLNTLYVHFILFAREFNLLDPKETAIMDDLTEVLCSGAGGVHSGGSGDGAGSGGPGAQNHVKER
Chain of UniProt P04181 (P04181 whole entry, looked up): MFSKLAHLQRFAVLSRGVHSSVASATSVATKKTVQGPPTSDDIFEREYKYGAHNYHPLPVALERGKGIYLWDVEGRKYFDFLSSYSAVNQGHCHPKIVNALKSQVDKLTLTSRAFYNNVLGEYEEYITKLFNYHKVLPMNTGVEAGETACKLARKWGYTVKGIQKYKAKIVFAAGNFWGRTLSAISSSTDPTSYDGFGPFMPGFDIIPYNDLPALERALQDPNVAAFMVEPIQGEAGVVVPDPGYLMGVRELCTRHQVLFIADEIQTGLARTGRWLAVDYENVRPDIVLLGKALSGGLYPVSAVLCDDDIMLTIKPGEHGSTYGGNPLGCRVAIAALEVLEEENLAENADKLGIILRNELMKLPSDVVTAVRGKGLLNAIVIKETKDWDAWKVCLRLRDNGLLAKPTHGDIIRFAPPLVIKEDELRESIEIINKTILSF
Chain of UniProt P40261 (P40261 whole entry, looked up): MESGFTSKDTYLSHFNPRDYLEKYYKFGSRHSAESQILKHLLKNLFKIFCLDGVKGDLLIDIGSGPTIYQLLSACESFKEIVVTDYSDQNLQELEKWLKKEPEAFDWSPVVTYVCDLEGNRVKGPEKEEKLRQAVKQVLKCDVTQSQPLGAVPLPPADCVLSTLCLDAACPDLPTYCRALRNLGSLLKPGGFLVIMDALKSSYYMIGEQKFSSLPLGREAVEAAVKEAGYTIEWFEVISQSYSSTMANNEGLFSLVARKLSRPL
Chain of UniProt Q9H3L0 (Q9H3L0 whole entry, looked up): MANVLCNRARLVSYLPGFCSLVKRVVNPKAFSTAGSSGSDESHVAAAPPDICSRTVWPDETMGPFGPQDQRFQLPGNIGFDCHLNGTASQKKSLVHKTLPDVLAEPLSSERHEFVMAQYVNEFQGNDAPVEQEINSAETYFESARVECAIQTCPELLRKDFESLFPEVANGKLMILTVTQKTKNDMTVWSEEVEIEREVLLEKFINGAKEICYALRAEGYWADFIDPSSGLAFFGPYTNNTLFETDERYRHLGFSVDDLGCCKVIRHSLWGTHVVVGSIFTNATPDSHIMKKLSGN

Target | log2 fold change
NMU (UniProt P48645) | 0.011 (inactive)
NIPSNAP3B (UniProt Q9BS92) | -0.029 (inactive)
NFYB (UniProt P25208) | 0.074 (inactive)
MYLK (UniProt Q15746) | 0.856 (active)
NAP1L1 (UniProt B7Z9C2) | -0.011 (inactive)
NAGPA (UniProt Q9UK23) | -0.082 (inactive)
NNMT (UniProt P40261) | 0.015 (inactive)
NKAP (UniProt Q8N5F7) | 0.059 (inactive)
MMADHC (UniProt Q9H3L0) | -0.068 (inactive)
OGFOD2 (UniProt Q6N063) | 0.004 (inactive)
OVCA2 (UniProt Q8WZ82) | 0.026 (inactive)
NUP160 (UniProt Q12769) | -0.078 (inactive)
NPM3 (UniProt O75607) | -0.045 (inactive)
P4HA2 (UniProt O15460) | 0.056 (inactive)
NA, A0A494C071 | 0.074 (inactive)
MOB2 isoform 3 (UniProt Q70IA6) | -0.133 (inactive)
MT-ND2 (UniProt P03891) | -0.006 (inactive)
NRDC isoform 2 (UniProt O43847) | -0.019 (inactive)
NA, A0A2R8Y3M9 | 0.035 (inactive)
MRFAP1 (UniProt Q9Y605) | -0.174 (inactive)

Target | log2 fold change
NCBP2AS2 (UniProt Q69YL0) | 0 (inactive)
OAT (UniProt P04181) | 0.036 (inactive)
MON1A (UniProt Q86VX9) | -0.163 (inactive)
NDFIP1 (UniProt Q9BT67) | -0.214 (inactive)
NME2P1 (UniProt O60361) | -0.236 (inactive)
MOB3B (UniProt Q86TA1) | -0.168 (inactive)
MYO19 (UniProt Q96H55) | -0.022 (inactive)
MYH16 (UniProt Q9H6N6) | 0.061 (inactive)
ORC5 (UniProt O43913) | 0.133 (inactive)
MSL1 (UniProt Q68DK7) | 0.004 (inactive)
NDUFB1 (UniProt O75438) | 0.095 (inactive)
NUMBL (UniProt Q9Y6R0) | -0.001 (inactive)
NELFCD (UniProt Q8IXH7) | -0.233 (inactive)
MTFR1L (UniProt Q9H019) | 0.014 (inactive)
NUP98 (UniProt P52948) | -0.034 (inactive)
NECTIN2 isoform 2 (UniProt Q92692) | 0.129 (inactive)
MRPS16 (UniProt Q9Y3D3) | -0.187 (inactive)
MLX (UniProt Q9UH92) | -0.11 (inactive)
OPHN1 (UniProt O60890) | -0.088 (inactive)
